# Most compounds without a hit are left out; they make up all but 3.6% or so of the library.
# Pf apPOL block: Pf-apPOL DNA polymerase inhibition; Recombinant Pf-apPOL, molecular beacon fluorescence, 1.5 h; inhibition, % at 10 µM; 210,000 tested, 0.25% active; AID 1794808
# mHTT CaM bind: mHTT-calmodulin interaction abrogation. AlphaScreen His-mHTT/GST-CaM binding, luminescence. AID 1671202. 190,000 tested, 3.6% active. inhibition, % at 15 µM
# Hits are given with their value; 0 = inactive; - = no result shown; ! = a repeat was not active. Rule as the data show it: active = inhibition above about 50%; inactive = the rest.
SMILES,Pf apPOL block,mHTT CaM bind
CC(C)c1ccc(C2Nc3ccc4ncccc4c3C3=C2C(=O)CCC3)cc1 (stereo unspecified),0,65.0
CCN(CC)C(C)CN1c2ccccc2Sc2ccccc21 (stereo unspecified),0,-
CCN(CC)CCNC(=O)CC1CCN(C(=O)c2ccc(C)cc2)CC1,0,0
Cc1cc(C)cc(C(=O)NC(C)C(=O)N2CCCc3ccccc32)c1 (stereo unspecified),0,0
COCCn1cc2c3c(cccc31)CN(C(=O)COc1ccccc1)CC2,0,55
O=C1Nc2ccc(Br)cc2/C1=C/c1ccc(OC2CCCC2)cc1,0,0
CCc1ccc2c(c1)C1(NN=C(c3ccccc3O)S1)C(=O)N2 (stereo unspecified),0,100
CC(=O)c1cccc(NS(=O)(=O)c2ccc(F)cc2)c1,0,0
COc1ccc(N2CCN(C(=O)c3cccc(Cl)c3)C(C)C2=O)cc1OC (stereo unspecified),0,0
CC1=C(C(=O)Nc2ccc(F)cc2)C(c2ccc3c(c2)OCO3)C2=C(CCCC2=O)N1 (stereo unspecified),0,0
CCOC(=O)Oc1ccc2c(=O)c(Oc3ccccc3Cl)coc2c1,0,0
CCCn1ncc(N2CCC(C(=O)Nc3ccc(OC)cc3OC)CC2)cc1=O,0,0
Cc1ccc(-c2csc(/C(C#N)=C/c3ccco3)n2)cc1,52.8,0
COc1ccc(C2/C=C\CN(C(=O)C3CC3)[C@@H](Cc3ccccc3)C(=O)N2Cc2ccc(F)cc2)cc1 (stereo partly specified),0,91
COC(=O)CSCCc1nc(-c2ccc([N+](=O)[O-])cc2)cs1,0,-
CC(=O)Nc1ccc2c(c1)CCC2,0,-
CC(=O)N1CCc2[nH]c3ccc(C(=O)NCCc4nc5ccccc5n4C)cc3c2C1,0,0
CC(=O)CC1c2cc(F)ccc2C=C(c2ccsc2)N1c1ccc(C#Cc2cncn2C)cc1 (stereo unspecified),0,75
CNC(=O)c1ccc(Nc2nnc(-c3ccc(O)cc3)c3ccccc23)cc1,0,0
CCOc1ccc(N2C(=O)CC(N3CCN(c4ccc(F)cc4)CC3)C2=O)cc1 (stereo unspecified),0,0
O=C(NCc1cccnc1)C(=O)Nc1ccc(F)cc1,0,0
COc1ccc(Br)cc1[C@H]1[C@@H]2C=CCC[C@@]2(C)C(=O)N1Cc1ccccc1,0,90
Cc1cccc(-c2noc(C3CCCN3C(=O)Cc3ccccc3C)n2)c1 (stereo unspecified),0,0
Cc1c(Cl)cccc1S(=O)(=O)Nc1ccc2c(c1)C(=O)NCC2,0,0
CCOc1ccc(CN2CCc3nc(Nc4ccccc4)ncc3C2)cc1OC,0,0
SMILES,Pf apPOL block,mHTT CaM bind
O=C(CCC1CCCN(c2cc(NC3CC3)ncn2)C1)NCCN1CCCCCC1 (stereo unspecified),0,0
Cc1ccc(/C=C(/C#N)C(N)=S)s1,-,0
Cc1cc(O)cc2c1C(=O)C(=Cc1ccc(F)cc1)O2,0,0
O=C1CSC(c2ccc([N+](=O)[O-])cc2)N1c1c(F)cccc1F (stereo unspecified),0,0
O=C(c1ccc(Br)cc1)N1N=C(c2ccccc2)CC1(O)C(F)(F)F (stereo unspecified),0,0
Cc1cccc(CN2C[C@@]34CC[C@@H](C[C@@H]3S2(=O)=O)O4)c1,0,0
O=C(Nc1cccc(NC(=O)c2ccncc2)c1)c1ccncc1,99.3,0
COc1cc(N=c2oc3c(O)cc(C(C)(C)C)cc3cc2C(N)=O)cc(OC)c1,0,56
Clc1ccccc1CN1CCc2c([nH]c3ccccc23)C1,0,95
O=[N+]([O-])c1cc(C(F)(F)F)ccc1N1CCc2ccccc21,0,95.0
CC(C)CC(=O)N1CCCC1c1nc2cc(-c3ccc(N(C)C)cc3)ccc2o1 (stereo unspecified),0,87
CC(C)CNC(=O)c1cncc(-c2ccc(F)cc2)c1,0,0
CN1CCN(c2ccc3c(c2)Oc2ccccc2CN(Cc2cn(Cc4ccc(C(F)(F)F)cc4)nn2)S3(=O)=O)CC1,0,72
Cc1cc(C)c(S(=O)(=O)N=C2C=CC(=O)c3ccccc32)cc1C,0,98
COc1cc(CN2CCN(Cc3ccc4c(c3)OCO4)CC2)c([N+](=O)[O-])cc1OC,0,0
CSc1ccc(C2CC(c3ccc(Cl)cc3)Nc3nnnn32)cc1 (stereo unspecified),0,0
Cc1ccccc1C(=O)Nc1ccc2c(N3CCCC3)ncnc2c1,0,0
COc1ccc(-c2ccc(OC)c([C@H]3[C@@H]4C=CCC[C@@]4(C)C(=O)N3Cc3ccccc3)c2)cc1OC,0,76
CN(C)c1cccc(C(=O)N2CCC(CCOc3ccc(F)cc3)CC2)c1,0,93
COc1cccc(C2CC(c3ccc(Cl)cc3)=NC(C(C)C)N2)c1O (stereo unspecified),0,0
COc1cc(C(O)C[N+](=O)[O-])ccc1OCc1ccccc1 (stereo unspecified),0,0
O=C1/C(=C/c2ccc([N+](=O)[O-])cc2)C=C(c2ccccc2)N1c1ccccc1,0,0
N#CC1(C#N)[C@H](C(=O)c2ccc(F)cc2)C12CC[C@H]1COC2O1 (stereo partly specified),-,0
